The supplement of paper PMC3334620
In all, about 33,000 sequences were measured (“E-score (-0.5 to 0.5)”: median about -0.021, highest 2% from about 0.32 on). For the sample, the highest values were picked, then their nearest neighbours and some sequences at random.

molecular target: T1, Zap1 (UniProt P47043); experiment: PBM E-score (8-mer binding enrichment) (E-score (-0.5 to 0.5)); higher = stronger / more preferred TF binding; conditions: protein concentration: 200 nM; construct: GST-full length
T1 sequence: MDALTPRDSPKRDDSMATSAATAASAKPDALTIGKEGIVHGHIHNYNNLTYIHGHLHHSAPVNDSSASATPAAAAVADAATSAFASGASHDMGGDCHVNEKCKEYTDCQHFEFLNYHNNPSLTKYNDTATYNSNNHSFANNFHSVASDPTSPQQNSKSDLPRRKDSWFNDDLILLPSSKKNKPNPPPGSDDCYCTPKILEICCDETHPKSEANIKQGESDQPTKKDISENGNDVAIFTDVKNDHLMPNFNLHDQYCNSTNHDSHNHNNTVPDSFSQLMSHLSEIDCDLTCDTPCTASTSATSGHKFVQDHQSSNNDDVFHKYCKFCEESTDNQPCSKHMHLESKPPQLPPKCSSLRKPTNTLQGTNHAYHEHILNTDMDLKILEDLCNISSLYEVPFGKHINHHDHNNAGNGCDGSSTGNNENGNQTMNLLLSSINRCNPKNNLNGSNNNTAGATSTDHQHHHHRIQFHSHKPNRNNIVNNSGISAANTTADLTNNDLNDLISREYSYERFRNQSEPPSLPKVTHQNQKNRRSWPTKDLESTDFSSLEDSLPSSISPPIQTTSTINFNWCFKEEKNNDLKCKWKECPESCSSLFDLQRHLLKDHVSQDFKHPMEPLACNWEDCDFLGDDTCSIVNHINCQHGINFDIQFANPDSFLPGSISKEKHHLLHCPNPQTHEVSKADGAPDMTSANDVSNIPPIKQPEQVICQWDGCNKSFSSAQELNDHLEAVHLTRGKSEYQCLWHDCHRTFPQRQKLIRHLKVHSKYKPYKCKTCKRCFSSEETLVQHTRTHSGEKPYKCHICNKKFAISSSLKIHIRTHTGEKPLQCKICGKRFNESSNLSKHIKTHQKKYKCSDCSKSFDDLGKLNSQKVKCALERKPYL
Procedure: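 Universal 'all 10-mer' protein binding microarrays (Agilent AMADID 015681) probed with GST-tagged S. cerevisiae TFs (full-length or DBD) made by in vitro transcription/translation (PURExpress), about 100-200 nM. Bound TF was detected with fluorescent anti-GST. Each ungapped 8-mer (which stands for itself and its reverse complement) is scored by the PBM enrichment score (E-score), a modified Wilcoxon-Mann-Whitney statistic from -0.5 to +0.5, computed with the Universal PBM Analysis Suite. Scale: above 0.35 generally sequence-specific binding.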

Sequence	PBM E-score
AGACTTAG	-0.306
CCCATAAA	0.161
AAACCCAA	0.312
AACACCTA	0.0163
AAACCCTA	0.423
ACATACCA	-0.0785
GGAGGGAA	-0.213
AGACTGAC	-0.202
ATGGTTAA	0.357
GCGGTTAC	0.452
GGGTACCC	0.469
ATGACCTG	0.303
GCTAATCC	-0.0663
AGAACCAG	0.0863
CCCCACCC	0.357
ACCATTAA	0.348
AGTAACCG	0.355
AGCAGCCT	-0.168
CGACAACC	0.339
CCGGTACA	0.149
AATGAAGT	0.0905
ACTATAGT	0.197
AACCCTCT	0.27
CCGGTTAG	0.159
GGTTGTAC	0.336

Sequence	PBM E-score
CGGGTACC	0.432
AAGGTACA	0.223
CCCTACAC	0.0286
GCAGGTAA	0.173
CGTCGCGA	0.00596
TCCTCACA	0.0409
ACGTGACC	0.249
ACCCTATA	0.354
GACAGTAA	0.0265
CTGAATGA	0.0581
AAATGGGT	0.265
CAGTTATC	0.0632
CGTTGTGA	-0.151
AACCCATT	0.276
GACAGCGA	-0.275
ACCCTCTC	0.121
GGTAATAA	0.338
ACCTACAA	0.178
CGGGTAAC	0.351
CTCTTGCA	-0.161
GACTCGGA	-0.237
AACCTACG	0.123
TATATATA	0.37
AGAAGCCA	-0.0472
AGACCCTC	0.092

Sequence	PBM E-score
TAGCCTAA	-0.0154
CCGGGTAA	0.246
AAAATGTG	-0.0329
CTTTAACC	0.405
GGAGGGTA	0.346
GCGTCCCC	-0.249
CCTTAACC	0.438
CGCGTCGC	-0.204
AAGGTCAT	0.444
CAAAGGTA	0.267
GGGACCCA	0.198
CATCTCTC	-0.0882
AGGGTGAG	-0.118
CAGTGCAA	-0.0222
ATGGCCAG	0.268
CGACAGCG	-0.154
GCCGCGAA	-0.0427
CGGTAACA	0.253
GTGCTGTA	-0.06
CTAACCCC	0.178
AATAGGGT	0.374
GGACAGCC	-0.0735
AGGATTAA	-0.0423
GAAAGCGC	-0.115
ATGGGTCC	0.263

Sequence	PBM E-score
AGGTATAT	0.115
GTATAGCA	-0.104
AGGGTCGG	0.126
ACGTTACT	0.143
CCGTGACA	-0.136
GCACCCTA	0.297
AATCCTTG	0.0209
AAGGGTAG	0.375
GGGGTGAA	0.0494
CAAGGGCC	0.0489
TCCCTCCA	-0.134
AAACTTAG	0.0118
GCCCTGCA	-0.195
ACAGTATG	0.0365
CGAATTCG	-0.233
AGGTAGTA	0.337
GCGGGTCC	-0.0967
CTGTTATA	0.115
AAGGTAGT	0.373
ATGGTACC	0.392
AGCTGAGC	-0.185
TAACTAGA	0.227
GACGGGTA	0.0159
CCTGGCCC	-0.0746
AGAGTTAA	-0.086

Sequence	PBM E-score
CATACAGC	-0.249
AGGGTGAT	0.427
CGTGATGA	-0.0344
CAGCTCAA	-0.0501
AGCATCTA	-0.248
ATATAACC	0.456
GGTTACAA	0.455
AATCGTCG	-0.21
AGCATTTG	-0.00877
GCCTAACC	0.125
ATATAACG	0.183
AGGTAAGA	0.125
CGTCACAA	-0.0229
TGGGTACA	0.174
AGAAGAGA	-0.205
GCCACTAC	-0.0479
AGGTACCC	0.451
ACCACAAG	0.259
GACTGAAC	-0.199
GCGCTATA	-0.105
CATGACCA	0.284
CCCCAGTA	-0.0431
CGGCGTTA	0.0618
GGTACCCA	0.411
CATAACCG	0.395

Sequence	PBM E-score
CATAACTA	0.18
CGAGCGCC	-0.202
GATTCTTA	0.177
ACTCGAGG	0.0452
GATTAACC	0.173
AAGGTACC	0.445
TACAACCA	0.319
ATACCCTC	0.323
CCGGTGTC	0.0219
GAAACATA	0.318
ATGTGAAG	-0.00714
ATGCCACC	-0.11
CACAGAGA	-0.0512
TAACCCAA	0.424
CCTTGGTC	0.0233
GACGGTTA	0.305
AAACCTCA	0.232
AACCCTTG	0.444
AATAAGAA	0.208
ATACCCCC	0.221
CGTGGTTC	0.185
CATAGATC	-0.0935
CACCATTA	0.037
AGGGTTGG	0.333
AGATTTGC	-0.0426

Sequence	PBM E-score
AGTCTTAG	-0.182
GGCCTTTA	0.114
GGAACCCA	0.171
CTAACCGA	-0.035
ACCTCGAG	0.349
AGGGTTCC	0.354
ACCTGAAT	0.136
CGAAGCAA	-0.00093
ACCTTTCA	0.257
AACGACCT	0.211
GAAATCGA	-0.0672
AACCTCCA	0.0742
CAGGTGTC	-0.0194
AACCCTAT	0.441
ATCCTTCC	-0.306
CAGGGTGC	0.0059
GCCGAGGC	-0.0423
CGTACCTA	-0.117
GAAAGGTC	0.294
TAACCTAA	0.399
GCATAAGC	-0.0977
ACGGTGAA	-0.0282
CCTAGAGG	0.366
GGCAACCA	0.116
CTAGCAAC	-0.0149

Sequence	PBM E-score
ATATCTCC	-0.149
AAAAACCC	0.196
CCGGCGCC	-0.114
AAGCACGT	-0.3
ACGGTCAG	0.0381
GAGGTTGC	0.238
ACCACTAC	0.182
CTAGGTTC	0.0156
ACCTGCCG	-0.0789
ACGGTTTC	-0.0123
ACAACCTA	0.232
CAGCAGAA	-0.0338
AGATAACT	-0.118
AAGAGATG	-0.16
ACACCCTA	0.335
ACCCGTCT	-0.0166
ATGGTTAC	0.471
AACCGGGG	-0.00821
AGAAGTAG	-0.123
ATGTACCC	0.216
CTAACCAG	0.146
ACGTAAGG	-0.112
ATTAACGG	0.0866
GCCACAAA	0.221
AACTGTTG	-0.147

Sequence	PBM E-score
AGGCCACT	-0.13
TACTATAA	0.249
TCCTACCA	-0.13
ACGTACCA	-0.0952
CAACCCTC	0.258
AGGGTAAG	0.373
TCGCAACA	-0.0496
TGATTGAA	0.154
AGAGTCAG	-0.145
TTTCAAAA	0.321
AGATTAAA	0.2
CTTCTCCC	-0.213
AGCCTGAG	-0.0458
CTTTGCGC	-0.0424
AAGGTCAG	0.32
GAGTTGCA	-0.0948
AAGTACCT	0.213
ACGGTTAC	0.411
AAGGTTGG	0.281
AGCCTACT	-0.212
TAACCGCA	0.426
CACCCCTC	0.239
CAAGGGCA	-0.182
ATGGTACA	0.08
AGGTAACT	0.237

Sequence	PBM E-score
AAAACCAA	0.209
ATCCCTCA	-0.0235
CTGTAACC	0.463
CACTACGC	-0.163
GCGTAACC	0.446
GAATAACC	0.438
AGCGCACT	-0.293
AGTCCTCC	-0.144
ACACTGGC	-0.0599
AAATGGTC	0.207
GGTCATAA	0.379
AATGACCA	0.334
AGGTCAGG	0.141
GTGGTTTA	0.213
AGGGTGGC	0.293
TAACCTCA	0.418
CACAACCG	0.289
CCAGGTTA	0.382
CACTCTGG	-0.151
AACCCCGA	0.266
AAGGTATT	0.199
TATTATGA	0.00643
AGAAACTC	-0.0693
CGTACCAC	0.0803
GCAGGGAA	-0.0199

Sequence	PBM E-score
GCCCTGAA	0.0835
CCAAAGGG	0.267
GTGACCAA	0.305
ATTGGCGG	-0.0834
TTATATAA	0.331
CCAGAGTC	0.0266
CACCCACA	0.168
GACCTCTC	0.203
GCCCTTCA	0.0388
ACCCACAC	0.225
ATACCTCC	-0.0021
AAACCTAG	0.051
AACTACCA	0.179
ACGTTACA	-0.0394
AAACTTCA	0.00932
GCGTAAGC	-0.239
GACCCATA	0.259
CCTCTCAC	-0.0256
ACAAACTG	-0.16
GTCTTAGA	0.0182
TACAACAA	0.276
CTCCCTGC	-0.212
AGGGTCGC	0.364
CAGCCCAG	-0.177
ACTACCTA	0.161

Sequence	PBM E-score
GCGGGCGA	-0.105
AAGGGGTA	0.334
CGAACACA	0.085
CATGAAAC	0.0838
CTGTTACC	0.248
AGTTGTTA	0.161
AGGTGCAA	0.0924
ACGATGGA	0.00241
GTTACCAA	0.362
GCCCAGAA	-0.0621
GTACCTTA	0.265
CATCTTTC	-0.0278
GCTTCAAC	0.00654
CCATTGAA	0.174
AGTAATAT	0.178
CATTAACG	0.0999
ACCCTAGC	0.247
GCCGGTGA	0.0983
AACCTGAT	0.177
CTCCTTTC	-0.0488
ATGTTAAG	-0.0536
ACTAGATA	0.115
AACCCACA	0.331
ACTTGCAC	-0.141
CCCCCGAA	-0.164

Sequence	PBM E-score
CTTATTTA	0.0152
CTTATAAC	0.302
AATAACCA	0.445
CGGTGACC	0.327
CACTGGCG	-0.0169
ACATAACG	0.0512
GGTTATTA	0.438
CTCAGCAG	-0.129
CGGGTAAG	-0.078
CAAATTCC	-0.00509
CGGCGCAG	-0.253
CGTTAACC	0.294
TCGTACCA	0.149
AGGTAACA	0.344
CCGCCCCG	0.341
ACCCTTAC	0.29
GTGAGCGA	0.1
AACGAGAG	-0.138
GCCAGGGA	-0.174
GGATACCC	0.393
TGAACACA	0.0543
ACCACCCG	0.184
ACCCCCTC	-0.0959
ACCTGACT	0.143
AAAGGGCA	-0.0435

Sequence	PBM E-score
GTGACGCA	0.0591
ATCTCGTA	-0.0363
ACAACCTC	0.31
GGGAAAAC	-0.241
CCTACCTC	0.125
AAACCCCT	0.188
CGAGGTCC	0.0996
GGGGTATA	0.182
GCGGGTCA	0.367
AGTAACTC	-0.0584
CCCCCTGC	-0.372
AACCTTAG	0.324
AACCAAGT	0.271
CAGTAACA	-0.0862
ACCCTTTG	0.345
GTCCTCTA	-0.0992
AACAACCA	0.319
GGTTAGGA	0.296
ACGGGTTG	0.158
